Only some compounds are listed: those with a hit (about 1% of all), similar ones and a draw of the others.
Mtb BioA inh: BioA (M. tuberculosis) enzyme inhibition | purified M. tuberculosis BioA enzyme, plate reader | inhibition, % at 9.99 µM | hit rate 0.096% among 360,000; in the data active means inhibition above about 40%
SSB-PriA inh: blocks PriA binding to SSB C-terminal tail | AlphaScreen SSBct-PriA binding, biotinylated peptide | inhibition, % at 33 µM | hit rate 0.6% among 430,000; in the data active means inhibition mostly above about 37%, no sharp cut-off; inactive means mostly below about 20%;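 further: plate controls were negative control peptide for no effect and reference peptide for full effect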
TcdB GH inh: TcdB glycohydrolase inhibition; hit rate 0.24% among 350,000; inhibition, % at 9.99 µM; P18177; TcdB glycohydrolase enzymatic assay, plate reader; in the data active means inhibition above about 10%
Target sequence (P18177 whole entry, looked up): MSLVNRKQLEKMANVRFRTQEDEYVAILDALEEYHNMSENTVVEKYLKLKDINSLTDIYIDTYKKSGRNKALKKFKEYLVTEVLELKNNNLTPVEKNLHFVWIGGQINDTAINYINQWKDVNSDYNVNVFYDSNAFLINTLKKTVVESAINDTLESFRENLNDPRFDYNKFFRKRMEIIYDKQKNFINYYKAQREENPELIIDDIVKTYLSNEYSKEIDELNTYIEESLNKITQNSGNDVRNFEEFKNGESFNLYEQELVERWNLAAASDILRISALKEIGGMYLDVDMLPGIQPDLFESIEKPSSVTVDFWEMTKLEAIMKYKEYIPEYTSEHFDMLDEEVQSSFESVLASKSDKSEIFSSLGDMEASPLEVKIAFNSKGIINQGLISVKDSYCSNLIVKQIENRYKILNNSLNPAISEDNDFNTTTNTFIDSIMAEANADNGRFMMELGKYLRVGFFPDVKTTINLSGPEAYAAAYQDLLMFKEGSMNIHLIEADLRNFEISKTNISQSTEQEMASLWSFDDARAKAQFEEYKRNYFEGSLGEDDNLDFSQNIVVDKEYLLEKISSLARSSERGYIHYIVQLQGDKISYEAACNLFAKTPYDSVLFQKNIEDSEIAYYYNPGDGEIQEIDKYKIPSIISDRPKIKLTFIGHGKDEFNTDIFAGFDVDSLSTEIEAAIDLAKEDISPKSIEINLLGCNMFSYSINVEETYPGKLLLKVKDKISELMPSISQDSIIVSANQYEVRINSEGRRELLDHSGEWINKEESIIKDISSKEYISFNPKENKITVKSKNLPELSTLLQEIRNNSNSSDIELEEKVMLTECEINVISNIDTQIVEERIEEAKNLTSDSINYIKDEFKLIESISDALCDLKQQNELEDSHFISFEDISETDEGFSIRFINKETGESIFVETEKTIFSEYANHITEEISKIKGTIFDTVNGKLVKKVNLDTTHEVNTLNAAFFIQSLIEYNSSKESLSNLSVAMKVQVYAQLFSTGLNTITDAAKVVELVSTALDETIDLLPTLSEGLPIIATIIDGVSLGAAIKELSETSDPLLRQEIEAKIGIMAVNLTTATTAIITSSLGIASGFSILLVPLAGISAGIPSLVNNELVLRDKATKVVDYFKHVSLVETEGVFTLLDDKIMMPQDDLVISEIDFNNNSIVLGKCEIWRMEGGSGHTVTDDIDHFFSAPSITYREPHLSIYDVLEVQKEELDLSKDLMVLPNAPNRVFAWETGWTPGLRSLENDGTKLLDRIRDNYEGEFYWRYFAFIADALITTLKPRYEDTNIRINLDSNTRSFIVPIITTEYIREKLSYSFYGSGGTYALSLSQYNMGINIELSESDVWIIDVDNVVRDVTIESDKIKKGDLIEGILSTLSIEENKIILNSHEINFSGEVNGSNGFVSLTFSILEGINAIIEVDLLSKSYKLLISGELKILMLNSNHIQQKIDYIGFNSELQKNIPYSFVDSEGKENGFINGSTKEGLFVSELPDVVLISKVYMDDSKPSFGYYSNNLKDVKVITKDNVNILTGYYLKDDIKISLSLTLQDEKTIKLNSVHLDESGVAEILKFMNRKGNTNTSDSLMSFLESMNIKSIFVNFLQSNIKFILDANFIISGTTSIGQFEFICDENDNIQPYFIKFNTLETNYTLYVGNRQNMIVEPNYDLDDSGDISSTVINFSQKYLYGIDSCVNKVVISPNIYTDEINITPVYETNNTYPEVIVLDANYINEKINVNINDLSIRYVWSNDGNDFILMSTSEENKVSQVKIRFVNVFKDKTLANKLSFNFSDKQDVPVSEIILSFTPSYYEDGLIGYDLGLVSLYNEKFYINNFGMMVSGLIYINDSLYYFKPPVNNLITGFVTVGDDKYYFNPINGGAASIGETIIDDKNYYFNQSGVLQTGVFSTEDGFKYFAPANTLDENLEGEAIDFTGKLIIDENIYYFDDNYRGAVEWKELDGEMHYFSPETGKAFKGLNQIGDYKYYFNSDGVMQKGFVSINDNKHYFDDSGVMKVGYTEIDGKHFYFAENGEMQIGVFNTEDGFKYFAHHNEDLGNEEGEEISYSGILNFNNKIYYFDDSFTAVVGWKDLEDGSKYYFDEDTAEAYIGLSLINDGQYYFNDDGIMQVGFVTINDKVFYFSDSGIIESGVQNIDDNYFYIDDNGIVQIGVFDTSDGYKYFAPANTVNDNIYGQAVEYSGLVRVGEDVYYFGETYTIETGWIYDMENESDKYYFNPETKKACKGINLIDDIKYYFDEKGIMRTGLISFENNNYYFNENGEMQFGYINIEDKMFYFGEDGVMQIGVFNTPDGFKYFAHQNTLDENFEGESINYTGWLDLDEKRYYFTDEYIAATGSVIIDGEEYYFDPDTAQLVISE
FadD28 FP inh: inhibitors of Mycobacterium tuberculosis FadD28 bisubstrate binding | AID 588549 | FadD28 bisubstrate probe binding, fluorescence polarization | inhibition, % at 12.5 µM | hit rate 0.22% among 360,000; in the data active means inhibition above about 8.5%, passing the limit was not always enough
Mtb hypoxia inh: inhibitors of hypoxia-regulated fluorescent reporter in Mycobacterium tuberculosis | M. tuberculosis hypoxia-regulated fluorescent reporter, fluorescence | fluorescence inhibition, % (test concentration not listed) | hit rate 0.1% among 300,000; in the data active means fluorescence inhibition mostly above about 23%, no sharp cut-off; inactive means mostly below about 17%
PrP UTR inh: suppresses PrP 5' UTR mRNA reporter expression; inhibition, % (test concentration not listed); AID 488862; cell-based PrP 5' UTR mRNA reporter, plate reader; hit rate 0.35% among 340,000; in the data active means inhibition above about 52%; further: 0 = median of the neutral control wells
Starred values were filed as active, the others as inactive; ! = a repeat was not active.

What do the screens show for `CCN1CC(CNCc2cn(-c3ccc(OC)cc3)nc2-c2ccccc2Cl)CC1=O` (stereo unspecified)?
SSB-PriA inh: 0.1; TcdB GH inh: 10.6*; FadD28 FP inh: -6.2; Mtb hypoxia inh: -1.2; PrP UTR inh: -16.2

How did c1ccc(-c2nccc(-c3ccco3)n2)nc1 do in these assays?
Mtb BioA inh: -0.5; SSB-PriA inh: 71.6*; TcdB GH inh: -0.5; FadD28 FP inh: -0.6; Mtb hypoxia inh: 3.5; PrP UTR inh: -38.3

How did Cc1cccc(NC(=O)CN2C(=O)S/C(=C\c3ccc(-c4cccc(C(=O)O)c4C)o3)C2=O)c1 do in these assays?
SSB-PriA inh: -6.7; TcdB GH inh: -0.2; Mtb hypoxia inh: 5.4; PrP UTR inh: -26.4

How did CCOC(=O)CC(NC(=O)Cn1nnc(-c2ccccc2F)n1)c1ccc(OC)cc1 (stereo unspecified) do in these assays?
SSB-PriA inh: 9.0; TcdB GH inh: 0.1; FadD28 FP inh: -1.2; Mtb hypoxia inh: 11.8; PrP UTR inh: -8.1

Results for CCOC(=O)C(N)CSC1CC(=O)N(c2ccc(OC)cc2)C1=O (stereo unspecified) ?
Mtb BioA inh: -0.7; SSB-PriA inh: -18.9; TcdB GH inh: 1.0; FadD28 FP inh: -0.8; Mtb hypoxia inh: -2.5; PrP UTR inh: -19.2

What do the screens show for `COC1=C(Br)C(=O)c2ncccc2C1=O`?
SSB-PriA inh: 40.7*; TcdB GH inh: -3.0; FadD28 FP inh: 2.3; PrP UTR inh: -11.5

What do the screens show for `Cc1cccc(S(=O)(=O)N2CN(Cc3ccco3)c3nc4ccccc4nc32)c1`?
Mtb BioA inh: -3.1; SSB-PriA inh: 95.8*; FadD28 FP inh: 1.3; Mtb hypoxia inh: 3.4; PrP UTR inh: -26.8

How did Cc1cccc(C(=O)Nc2nc(-c3ccccn3)cs2)c1C do in these assays?
SSB-PriA inh: 73.2*

How did O=C(O)c1ccc(N=Nc2c(O)[nH]c3ccc(Br)cc23)cc1 do in these assays?
Mtb BioA inh: -2.5; SSB-PriA inh: 0.8; TcdB GH inh: 0.9; FadD28 FP inh: 1.1

How did Clc1ccc(CN2CCN(c3ncc(Cc4ccccc4)cn3)CC2)cc1 do in these assays?
TcdB GH inh: -8.5

How did CCCNC(=O)N1CC[C@@H]2[C@@H](CO)N(C)c3ccc(-c4ccccc4)cc3[C@@H]21 do in these assays?
TcdB GH inh: 10.6*

What do the screens show for `O=C(C[C@@H]1CC[C@@H]2[C@H](COC[C@@H](O)CN2C(=O)Nc2ccc(Cl)c(Cl)c2)O1)NCc1ccncc1`?
Mtb BioA inh: -0.6; TcdB GH inh: 10.7*

What do the screens show for `O=C(Nc1nc(-c2ccccn2)cs1)C1CC1`?
Mtb BioA inh: -1.5; SSB-PriA inh: 104.2*; TcdB GH inh: 1.0; FadD28 FP inh: -1.1; Mtb hypoxia inh: -1.9; PrP UTR inh: -8.5

Results for COc1ccc(/C=C/C(=O)NCCn2c(C)cc3ccccc32)cc1OC ?
Mtb BioA inh: -2.2; SSB-PriA inh: 6.6; TcdB GH inh: 0.6; FadD28 FP inh: -5.6; Mtb hypoxia inh: 4.3; PrP UTR inh: -3.4

What do the screens show for `COc1[nH]c(/N=C/c2ccccc2)c(C#N)c1C#N`?
FadD28 FP inh: 27.6*; PrP UTR inh: -14.9

What do the screens show for `CCOC(=O)Cc1csc(NC(=O)/C=C\c2ccccc2)n1`?
SSB-PriA inh: -2.7; TcdB GH inh: 0.8; FadD28 FP inh: -3.6; Mtb hypoxia inh: -2.0; PrP UTR inh: -15.4

How did NC(=O)[C@@H]1CCCNc2c(I)cc([N+](=O)[O-])cc2C(=O)N[C@@H](Cc2ccccc2)C(=O)N[C@@H](Cc2cnc[nH]2)C(=O)N1 do in these assays?
Mtb BioA inh: 1.2; SSB-PriA inh: 40.5*; TcdB GH inh: -1.2; FadD28 FP inh: -0.6; PrP UTR inh: -21.4

What do the screens show for `C[C@H](CO)N1C[C@H](C)[C@@H](CN(C)C(=O)Nc2ccc3c(c2)OCO3)Oc2ccc(NC(=O)CCC(F)(F)F)cc2CC1=O`?
Mtb BioA inh: -0.1; TcdB GH inh: 1.1

Results for COc1ccc(S(=O)(=O)N(C)C[C@@H]2Oc3c(NC(=O)c4ccc(-c5nccs5)cc4)cccc3C(=O)N([C@@H](C)CO)C[C@@H]2C)cc1 ?
Mtb BioA inh: -2.7; TcdB GH inh: 0.3

How did CCCCCc1cc(=O)oc2c(C(CCN3CCN(c4ccccc4)CC3)c3ccc(N(C)C)cc3)c(OC)cc(OC)c12 (stereo unspecified) do in these assays?
Mtb BioA inh: -1.4; SSB-PriA inh: 1.7; TcdB GH inh: 1.3; FadD28 FP inh: -0.8; Mtb hypoxia inh: -1.5; PrP UTR inh: -13.2

How did CC(C)(C)c1ccc(NC(=S)NCc2cccs2)cc1 do in these assays?
SSB-PriA inh: -1.2; FadD28 FP inh: 42.1*; Mtb hypoxia inh: 22.6; PrP UTR inh: -30.8

Results for COc1cc2ccccc2cc1C(=O)N/N=C/c1cccnc1 ?
Mtb BioA inh: 71.6*; TcdB GH inh: -9.9; FadD28 FP inh: -1.7; PrP UTR inh: 17.3

What do the screens show for `O=C(/C=C/c1ccc(S(=O)(=O)N2CCOCC2)cc1)NCCc1ccc(C(F)(F)F)cc1`?
Mtb BioA inh: 0.0; SSB-PriA inh: -7.3; TcdB GH inh: -0.4; FadD28 FP inh: -9.7; Mtb hypoxia inh: 24.5*; PrP UTR inh: -26.9

How did O=C(NC1=NCCS1)NC(c1ccccc1)c1ccccc1 do in these assays?
SSB-PriA inh: -4.0

What do the screens show for `CN(C(=O)c1ccccc1[N+](=O)[O-])c1ccccc1C(=O)NCc1ccccc1`?
Mtb BioA inh: 1.1; TcdB GH inh: 0.6; FadD28 FP inh: -2.4; Mtb hypoxia inh: -5.2; PrP UTR inh: -12.2

How did CCc1nnc(NS(=O)(=O)c2ccc(Nc3ccc([N+](=O)[O-])c4nonc34)cc2)s1 do in these assays?
SSB-PriA inh: 18.4; TcdB GH inh: 1.2; FadD28 FP inh: inconclusive; Mtb hypoxia inh: 39.2*; PrP UTR inh: -7.8

How did COc1ccccc1N1CCN(CC(=O)N2N=CCC2c2ccccc2)CC1 (stereo unspecified) do in these assays?
SSB-PriA inh: 6.2; TcdB GH inh: 1.6; FadD28 FP inh: 0.1; Mtb hypoxia inh: -7.9; PrP UTR inh: -4.3

How did CCCCCCCCCCCCCCCCSCc1ccc(O)c2ncccc12 do in these assays?
SSB-PriA inh: 59.5*

What do the screens show for `CC1CCCN(C(=O)CSc2nnc(-c3cccs3)o2)C1` (stereo unspecified)?
Mtb BioA inh: 5.4; SSB-PriA inh: -6.9; TcdB GH inh: -0.4; FadD28 FP inh: -0.7; Mtb hypoxia inh: 51.2*; PrP UTR inh: -60.6

Results for O=C1c2cccnc2-c2ncccc21 ?
Mtb BioA inh: 0.9; SSB-PriA inh: 37.0*!; FadD28 FP inh: -1.6; Mtb hypoxia inh: -0.7; PrP UTR inh: 0.6

How did Cc1ccc(NC(=O)CN2C(=O)N/C(=C/c3cc(C)n(-c4cccc(C(=O)O)c4)c3C)C2=O)cc1 do in these assays?
SSB-PriA inh: 11.6; TcdB GH inh: 0.5; FadD28 FP inh: 48.6*; Mtb hypoxia inh: -3.8; PrP UTR inh: -9.6
